Screening data deposited in PubChem by National Center for Advancing Translational Sciences (NCATS).
Sampled rows, rich in hits. Any-hit rate of the full collection: about 5.9%.
KB-V1 MDR tox – KB-V1 MDR subline cytotoxicity; KB-V1 MDR cells viability, CellTiter-Glo, 72 h; Potency, µM (top dose mostly 46.1 µM), usual class: cytotoxic; 3.4% of 400,000 active; also: % is scaled to controls: 0 for no effect and ±100 for the full control effect; nearly all actives have a fitted effect of over 60% in size
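Drug-selected KB-V1 cells, grown in DMEM lacking phenol red with 10% FBS, receive compound titrations; after three days at 37 degrees C, surviving cell ATP is quantified by CellTiter-Glo luminescence and responses normalized and curve-fitted.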
HepG2 viability – kills HepG2 cells in TGF-b inhibitor counter-screen | Potency, µM (top dose mostly 46.1 µM), for inactives: at the top dose activity change, negative = cytotoxicity, hits mostly cytotoxic | HepG2 CAGA-GFP viability, ATP luminescence, 18 h | 0.76% of 410,000 active
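CellTiter-Glo luminescence gave cytotoxicity after 18 hours at 37 degrees C. The cells were HepG2 CAGA-GFP in 1% FBS DMEM, stimulated with 500 pg/mL TGF-beta after compound addition. %Activity was normalised to no-cell wells (complete cell-killing) and DMSO (no toxicity), and curves were fitted and classified.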
KB-3-1 cytotox – KB-3-1 parental cell cytotoxicity; KB-3-1 viability, CellTiter-Glo ATP luminescence, 72 h; Potency, µM (doses to about 46.1 µM), most hits filed as cytotoxic; 1.4% of 400,000 active; also: % is scaled to controls: 0 for no effect and ±100 for the full control effect; nearly all actives have a fitted effect of over 60% in size
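Cytotoxicity measured as CellTiter-Glo luminescence after 72 h at 37 C. Compound titrations were pinned onto drug-naive KB-3-1 parental adenocarcinoma cells grown in DMEM with 10% FBS, and normalized data fitted to concentration-response curves.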
ATXN2 expr inh – inhibitors of ATXN2 expression. AID 1745845. Potency, µM (titrated, usually from 57 µM), for inactives: at the highest dose activity change, negative = inhibition, most hits filed as inhibitors. 0.72% of 360,000 active. HEK-293 ATXN2-luciferase reporter, luminescence, 24 h; also: % is scaled to controls: 0 for no effect and ±100 for the full control effect; nearly all actives have a fitted effect of over 55% in size
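ATXN2-luciferase reporter cells (luciferase flanked by upstream and downstream ATXN2 gene portions) were treated 24 h at 37 °C with compounds at up to 57 uM. SteadyGlo luminescence gave expression; GF-AFC fluorescence gave viability.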
S2 tox – viability counter-screen for ATXN expression inhibitors. S2 cells (HEK-293 line with an ATXN2-luciferase reporter) viability, CellTiter-Fluor protease fluorescence, 24 h. Potency, µM (highest dose often 56.7 µM), usual class: cytotoxic. 0.49% of 400,000 active; also: nearly all actives have a fitted effect of over 40% in size
TGFb SMAD3 inh – blocks TGF-b signaling | AID 588855 | Potency, µM (top dose mostly 46.1 µM), inactives show at the top dose activity, negative = inhibition, most hits filed as inhibitors | 1.2% of 410,000 active | HepG2 CAGA-GFP TGF-b/SMAD3 reporter, GFP fluorescence, 18 h; TGF-beta stimulated, 500 pg/mL final; also: % is scaled to controls: 0 for no effect and ±100 for the full control effect; nearly all actives have a fitted effect of over 65% in size
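TGF-beta reporter screen: HEPG2 CAGA-GFP, 1% FBS, 500 pg/mL TGF-beta final, 18 h; per-cell GFP summed per well; curves fitted and categorized by class.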
An asterisk follows results filed as active; [ ] = dose if it differs, or a comment. Calls follow the shape of the dose curve; as a rule, active = well fitted curve in the direction sought with a large enough effect; inconclusive = small, poorly fitted or top-dose-only effect, or another doubt; inactive = no such curve, though single readings can be large; an effect the other way counts as inactive or inconclusive. Potency is read from the fitted curve at half-maximal effect.

Results for Nc1ncnc2c1ncn2[C@@H]1O[C@H](COP(=O)(O)O)[C@@H](O)[C@H]1O ?
KB-V1 MDR tox: inconclusive; HepG2 viability: 31.4%; KB-3-1 cytotox: inactive; ATXN2 expr inh: 55.5%; S2 tox: inactive; TGFb SMAD3 inh: -9.8%

How did Cc1ccc(S(=O)(=O)NCc2ccccc2)cc1C(=O)N1CCN(c2ccccc2)CC1 do in these assays?
KB-V1 MDR tox: inconclusive; HepG2 viability: -19.4%; KB-3-1 cytotox: 14.6µM*; ATXN2 expr inh: -10.6%; S2 tox: inactive; TGFb SMAD3 inh: -18.8%

What do the screens show for `Nc1ncnc2c1ncn2[C@@H]1O[C@H](C(=O)N[C@H]2c3ccccc3C[C@H]2O)[C@@H](O)[C@H]1O`?
KB-V1 MDR tox: inactive; HepG2 viability: -5.4%; KB-3-1 cytotox: inactive; ATXN2 expr inh: -4.2%; S2 tox: inactive; TGFb SMAD3 inh: 0.9%

How did Cc1nn(C)c2c1c(-c1ccccc1)cc(=O)n2C(C)C(=O)NCc1ccc(F)cc1 (stereo not given) do in these assays?
KB-V1 MDR tox: inactive; HepG2 viability: 4.0%; KB-3-1 cytotox: inactive; ATXN2 expr inh: -7.5%; S2 tox: inconclusive; TGFb SMAD3 inh: -1.6%

Results for CN(Cc1ccc(Cl)c(Cl)c1)C(c1cc2ccccc2o1)c1nnnn1C(C)(C)C (stereo not given) ?
KB-V1 MDR tox: 14.6µM*; KB-3-1 cytotox: inconclusive; ATXN2 expr inh: 1.3%; S2 tox: inconclusive

Results for O=S(=O)(c1ccc(F)cc1)N1CCN(c2nc(-c3ccccc3)nc3ccccc23)CC1 ?
KB-V1 MDR tox: inactive; HepG2 viability: 9.7%; KB-3-1 cytotox: inconclusive; TGFb SMAD3 inh: -0.2%

Results for Clc1cccc(Cc2c(-c3ccco3)nc3ccc(Cl)cn23)c1 ?
KB-V1 MDR tox: inactive; HepG2 viability: -113.1%; KB-3-1 cytotox: inactive; ATXN2 expr inh: inconclusive; TGFb SMAD3 inh: 17.8µM*

What do the screens show for `COc1ccc(-c2nnc(SCc3cccc(Cl)c3)o2)cc1`?
KB-V1 MDR tox: inactive; HepG2 viability: -26.1%; KB-3-1 cytotox: inactive; ATXN2 expr inh: 12.5%; S2 tox: inactive; TGFb SMAD3 inh: -13.1%

What do the screens show for `O=C(Nc1ccccc1)c1ccccc1Oc1ccc(C(F)(F)F)cc1[N+](=O)[O-]`?
KB-V1 MDR tox: inconclusive; HepG2 viability: -46.9%; KB-3-1 cytotox: inconclusive; ATXN2 expr inh: -6.3%; S2 tox: inactive; TGFb SMAD3 inh: 0.0%

Results for O=C(Nc1ccc2c(c1)CCC2)c1cnn2c1NC(=C1CC1)C=C2C(F)F ?
KB-V1 MDR tox: inactive; HepG2 viability: -3.5%; KB-3-1 cytotox: inactive; TGFb SMAD3 inh: -2.6%

How did COc1ccccc1Oc1ccc(N/C=C/C(=O)c2ccco2)cc1 do in these assays?
KB-V1 MDR tox: inactive; HepG2 viability: 3.2%; KB-3-1 cytotox: inactive; ATXN2 expr inh: 13.8%[11.3 µM]; TGFb SMAD3 inh: 25.2%

How did O=C(NCCN1CCCCC1)Nc1ccc(F)c(Cl)c1 do in these assays?
KB-V1 MDR tox: inconclusive; HepG2 viability: -1.3%; KB-3-1 cytotox: inactive; ATXN2 expr inh: -5.5%; S2 tox: inactive; TGFb SMAD3 inh: 0.8%

What do the screens show for `Cc1cccc(OCCn2c(-c3ccc(Cl)cc3)nc3ccccc3c2=O)c1`?
KB-V1 MDR tox: inconclusive; HepG2 viability: -8.6%; KB-3-1 cytotox: inactive; ATXN2 expr inh: -2.3%; S2 tox: inactive; TGFb SMAD3 inh: 1.5%

How did Cc1cc(N)n2ncc(-c3ccc(F)cc3)c2n1 do in these assays?
KB-V1 MDR tox: inactive; HepG2 viability: -28.0%; KB-3-1 cytotox: inactive; ATXN2 expr inh: 64.4%; S2 tox: inactive; TGFb SMAD3 inh: -7.5%

What do the screens show for `O=C(/C=C/c1ccccc1)NC(=S)NNC(=O)c1cnccn1`?
KB-V1 MDR tox: inconclusive; HepG2 viability: 18.0%; KB-3-1 cytotox: inconclusive; ATXN2 expr inh: 14.1µM*; S2 tox: inconclusive; TGFb SMAD3 inh: -22.3%

Results for COc1ccc(N2CCC(CNC(=S)Nc3cc(C)cc(C)c3)C2)cc1 (stereo not given) ?
KB-V1 MDR tox: inactive; HepG2 viability: -46.1%; KB-3-1 cytotox: inactive; ATXN2 expr inh: inconclusive; S2 tox: inactive; TGFb SMAD3 inh: inconclusive

How did CCCNC1=C(N(C(C)=O)c2cccc(F)c2)C(=O)c2ccccc2C1=O do in these assays?
KB-V1 MDR tox: inconclusive; HepG2 viability: 7.94µM*; KB-3-1 cytotox: 1.3µM*; ATXN2 expr inh: 28.2µM*; TGFb SMAD3 inh: inconclusive

How did CCOC(=O)c1cc2occc2n1CC(=O)N1CCCc2ccccc21 do in these assays?
KB-V1 MDR tox: 16.4µM*; HepG2 viability: -7.6%; KB-3-1 cytotox: inactive; ATXN2 expr inh: 5.7%; S2 tox: inactive; TGFb SMAD3 inh: -19.9%

How did O=[N+]([O-])c1ccc(NC(=S)NCCc2ccccc2)cc1 do in these assays?
KB-V1 MDR tox: inconclusive; HepG2 viability: -24.1%; KB-3-1 cytotox: inconclusive; ATXN2 expr inh: 21.1%[11.3 µM]; S2 tox: inactive; TGFb SMAD3 inh: inconclusive

What do the screens show for `CN(CCCNC(=O)C1CCC(=O)N1Cc1ccc(F)cc1)c1ccccc1` (stereo not given)?
KB-V1 MDR tox: inactive; HepG2 viability: -0.1%; KB-3-1 cytotox: inactive; ATXN2 expr inh: -3.6%; S2 tox: inactive; TGFb SMAD3 inh: 3.3%

How did COc1ccc(-c2coc3c(C(=O)NCCN(C)C)cccc23)c(C)c1 do in these assays?
KB-V1 MDR tox: inactive; HepG2 viability: -30.6%; KB-3-1 cytotox: inconclusive; ATXN2 expr inh: -13.1%; S2 tox: inactive; TGFb SMAD3 inh: 28.1%

Results for N#C/C(=C\C1CC=CCC1)c1nc2ccccc2[nH]1 (stereo not given) ?
KB-V1 MDR tox: 13µM*; HepG2 viability: -25.4%; KB-3-1 cytotox: inconclusive; ATXN2 expr inh: -3.2%; S2 tox: inactive; TGFb SMAD3 inh: 5.9%

How did COc1ccccc1-n1c(=S)sc2c(=O)n(Cc3ccco3)c(SC)nc21 do in these assays?
KB-V1 MDR tox: 14.6µM*; HepG2 viability: -12.8%; KB-3-1 cytotox: inactive; ATXN2 expr inh: 8.6%; S2 tox: inactive; TGFb SMAD3 inh: -34.0%

Results for c1ccc(-c2nc(NCc3ccco3)c3ccccc3n2)nc1 ?
KB-V1 MDR tox: inconclusive; HepG2 viability: -41.0%; KB-3-1 cytotox: 5.8µM*; ATXN2 expr inh: inconclusive; S2 tox: inconclusive; TGFb SMAD3 inh: -26.1%

Results for CC1CCN(c2oc(-c3ccc(COc4ccc(Cl)cc4)o3)nc2C#N)CC1 ?
KB-V1 MDR tox: inactive; HepG2 viability: -12.9%; KB-3-1 cytotox: inactive; ATXN2 expr inh: -5.6%; S2 tox: inactive; TGFb SMAD3 inh: -20.5%

What do the screens show for `CC(C)(C)NC(=O)NC(=O)CN1CCN(c2ccc(O)cc2)CC1`?
KB-V1 MDR tox: inconclusive; HepG2 viability: 1.2%; KB-3-1 cytotox: 20.6µM*; ATXN2 expr inh: -38.0%; S2 tox: inactive; TGFb SMAD3 inh: -15.4%

How did COc1c(N2C[C@@H]3CCCN[C@H]3C2)c(F)cc2c(=O)c(C(=O)O)cn(C3CC3)c12 do in these assays?
ATXN2 expr inh: -31.1%; S2 tox: inactive

What do the screens show for `CC1=Nc2cc(C(=O)NC3CCCC3)ccc2Sc2ccc(C)cc21`?
KB-V1 MDR tox: 1.3µM*; HepG2 viability: -3.2%; KB-3-1 cytotox: 1.46µM*; ATXN2 expr inh: -11.4%; S2 tox: inconclusive; TGFb SMAD3 inh: inconclusive
